# From PubChem
# Calb FLC = affects C. albicans growth with fluconazole | growth inhibition, % (no concentration beside the values) | 300,000 compounds, 0.57% hits | C. albicans CaCi-2 (fluconazole-resistant clinical isolate) + fluconazole, Alamar Blue growth, 48 h;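 active = growth inhibition above about 58% in most replicates, limit read from the data, passing the limit was not always enough; inconclusive = exactly half the replicates above a set limit; inactive = most replicates below a set limit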;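 note: all wells also contain fluconazole at 8 µg/ml as a sub-toxic cotreatment; 0% = median of DMSO wells and 100% = median of geldanamycin control wells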
# E coli growth-1 = reduces bacterial viability in AddAB counter-screen | E. coli V3065 growth, OD600 absorbance, 18 h | inhibition, % at 11.9 µM | 330,000 compounds, 0.27% hits;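 active = inhibition above the campaign's mean inhibition across all tested compounds plus 3 SD, cut at about 9.9% in these data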;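 note: uninfected addAB+ strain grown without phage in ampicillin broth; 0% = DMSO wells and 100% = ciprofloxacin 0.95 µg/ml wells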
# Tat export inh = E. coli Tat transport inhibition. E. coli MC4100 TorA-mCherry Tat export, fluorescence. inhibition, % at 10 µM. 340,000 compounds, 0.036% hits;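 active = mean replicate inhibition at least 50% and at least half of replicates individually reaching 50%; inconclusive = only one of the two criteria met; inactive = neither criterion met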;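 note: exported cargo escapes ClpAP degradation while cytoplasmic cargo is degraded and loses fluorescence; 0% = median of neutral control wells and 100% = median of NaSCN control wells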
# AddAB inh = less growth of phage-infected E. coli with AddAB. E. coli expressing H. pylori AddAB, absorbance growth. 330,000 compounds, 0.29% hits. inhibition, % at 11.9 µM; in the data active = inhibition above about 12%;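 note: 0% = vehicle wells of infected cells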
# phage Ecoli inh = E. coli growth loss with phage present; growth absorbance; inhibition, % at 11.9 µM; 360,000 compounds, 0.26% hits; in the data active = inhibition above about 11%
# E coli growth-2 = E. coli growth inhibition; 330,000 compounds, 0.21% hits; OD600 absorbance (concentration not given with the values); Escherichia coli growth, OD600, 23 h; active compounds read low;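 active = OD600 absorbance below the run mean of sample wells minus 3.6 SD, in any replicate, cut at about 0.56 in these data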
# Starred values were filed as active, the others as inactive; i = inactive; ? = inconclusive; nt = no result given. The list is not random: actives were taken first. Their share in the collection is about 0.9%.
SMILES,Calb FLC,E coli growth-1,Tat export inh,AddAB inh,phage Ecoli inh,E coli growth-2
COc1ccc(-n2c(=O)c3c4c(sc3n3c(=S)[nH]nc23)CCCC4)cc1,92.8*,-2.0,-5.9,4.5,1.0,0.71
O=C(/C=C/c1cc(Br)ccc1O)c1ccco1,93.0*,2.7,-12.4,7.3,0.6,0.588
Cc1cccc(NC(=O)NC2CCCCCCC2)c1,124.0*,nt,-3.8,nt,3.3,0.705
C=C(C)CSc1[nH]c(=O)cc(C)c1C#N,86.3*,3.0,-0.8,3.9,4.4,0.653
CN1CCN(C(c2cccnc2)c2ccc3cccnc3c2O)CC1 (stereo not drawn),88.9*,-0.2,2.6,-2.9,nt,0.698
Cc1cccc2sc(NNC(=O)c3cc(-c4cccs4)nc4ccccc34)nc12,84.9*,8.2,-3.7,7.2,5.0,nt
O=C(Nc1cccc(Cl)c1)Nc1cccc(Cl)c1,nt,5.0,-9.9,5.2,7.0,0.642
Cc1ccc(C(=O)c2coc3c2C(=O)C(=O)c2ccccc2-3)cc1,79.7*,-1.6,-10.1,1.6,-1.3,0.724
CCOc1c2ccc(C(=O)NC(C)C3CCCCC3)cc2nn1CC (stereo not drawn),nt,nt,nt,nt,nt,0.716
O=C(NN=Cc1ccc([N+](=O)[O-])o1)C1CC1,nt,nt,nt,nt,nt,0.0645*
COc1ccc(C=Nn2nnnc2N)cc1OC,nt,nt,nt,nt,nt,0.635
Cc1ccc(NC(=O)NC2CCCCCCC2)c(C)c1,112.3*,nt,-8.3,nt,2.2,0.719
O=C(Nc1cccc(Cl)c1)c1cc(N=Nc2ccc([N+](=O)[O-])cc2Cl)ccc1O,3.1,1.3,-2.9,1.6,2.7,0.496*
Cc1cccc(NC(=O)c2ccc([N+](=O)[O-])o2)c1C,36.6,3.2,-6.4,2.8,4.4,0.702
O=c1[nH]cnc2c1ncn2[C@@H]1C[C@@H](O)[C@H](CO)O1,9.2,-1.6,-13.3,2.5,0.6,0.611
O=C1C=C(c2ccc3c(c2)OCO3)CC(c2ccc3c(c2)OCO3)C1 (stereo not drawn),nt,nt,nt,nt,nt,0.633
O=C(O)c1ccc(C=NNC(=O)C2CC2(c2ccccc2)c2ccccc2)cc1 (stereo not drawn),nt,nt,nt,nt,nt,0.689
Cc1ccc(NS(=O)(=O)c2ccc(CCC(=O)NCc3ccccn3)cc2)cc1,-4.9,-2.0,-2.6,0.5,2.7,0.72
CCOc1ccc(/C=N/Nc2ccc(Cl)nn2)c(O)c1,4.5,0.1,1.7,3.8,0.6,nt
CCCOc1cccc(C(=O)N/N=C/c2coc3ccccc3c2=O)c1,108.4*,nt,6.6,nt,3.0,nt
O=C(Nc1cc(Sc2ccccn2)cc([N+](=O)[O-])c1)c1cccc(Cl)c1,113.3*,1.7,21.0,2.4,3.9,0.635
CC[C@H]1OC(=O)C[C@@H](O)[C@H](C)[C@@H](O[C@@H]2O[C@H](C)C[C@H](N(C)C)[C@H]2O)[C@@H](CC=O)C[C@@H](C)C(=O)C=C[C@]2(C)O[C@H]2[C@@H]1C,nt,100.3*,nt,98.6*,nt,nt
O=C(Nc1cc(Sc2ccccn2)cc([N+](=O)[O-])c1)c1ccc(Cl)cc1,-0.5,2.0,-0.5,0.1,3.4,0.721
COc1ccc2c(c1)cc(C(=O)NN=Cc1c(O)c(C(=O)O)cc3ccccc13)n2C,nt,nt,nt,nt,nt,0.66
O=C(Nc1cccc([N+](=O)[O-])c1)c1ccncc1,-4.8,-1.5,-6.6,4.7,4.0,0.701
SMILES,Calb FLC,E coli growth-1,Tat export inh,AddAB inh,phage Ecoli inh,E coli growth-2
CCCCOc1ccc(C)cc1CN(CCO)CCO,-2.8,-0.4,-13.2,1.8,2.6,0.704
Cc1nonc1C(=O)NN=Cc1ccc([N+](=O)[O-])o1,nt,nt,nt,nt,nt,0.496*
CN(C)C=c1sc2c(C#N)cc(C(=O)c3ccc(Br)cc3)n2c1=O,nt,nt,nt,nt,nt,0.71
Cc1ccccc1-n1c(=C(C#N)C(=O)Nc2ccccc2)sc(=Cc2ccco2)c1=O,nt,nt,nt,nt,nt,0.718
O=C(NN=Cc1sc2ccccc2c1O)c1ccccc1,nt,nt,nt,nt,nt,0.619
O=C(CNc1ccccc1)NN=Cc1ccc([N+](=O)[O-])o1,nt,nt,nt,nt,nt,0.493*
O=C(NN=Cc1ccco1)c1cccc(NC(=O)c2ccccc2Cl)c1,nt,nt,nt,nt,nt,0.643
Cc1ccc2nc(-c3ccc(NC(=S)NC4CC(C)(C)NC(C)(C)C4)cc3)sc2c1,73.8*,-2.5,11.7,0.9,0.2,0.612
CCCc1nnc(NC(=S)Nc2ccccc2)s1,77.0*,-3.0,-2.9,-2.2,1.4,0.722
COc1cccc(C2CC=C(C(=O)O)C(c3ccccc3F)N2S(=O)(=O)c2ccc(C)cc2)c1 (stereo not drawn),nt,nt,nt,nt,nt,0.675
CCCOc1cccc(C(=O)NN=Cc2coc3ccccc3c2=O)c1,nt,nt,nt,nt,nt,0.682
CC(C)COCc1ccc(O)c2ncccc12,98.2*,-5.7,0.6,2.2,5.0,0.741
NC(=O)NN=Cc1ccccc1OC(=O)c1cc2ccccc2oc1=O,nt,nt,nt,nt,nt,0.68
Cc1ccc(N2NC(C)(c3cccs3)NC2=S)cc1 (stereo not drawn),105.4*,-1.4,2.3,-0.5,3.5,0.67
Cc1n[nH]c(=S)n(NC(=O)/C=C/C(=O)Nn2c(=S)[nH]nc(C)c2=O)c1=O,-7.3,nt,-0.8,nt,2.4,0.666
O=C(C=Cc1ccc(Cl)c([N+](=O)[O-])c1)Nc1cccc(NC(=O)c2ccco2)c1,nt,nt,nt,nt,nt,0.712
CCCCCCCCC(=O)NNC(=O)c1c(O)c2ccccc2n(CC)c1=O,93.9*,0.6,6.9,0.7,0.5,0.691
O=C(/C=C/c1ccc(F)cc1)N1CCN(c2ccccn2)CC1,87.2*,2.5,-3.1,3.1,5.3,0.669
CCCCC(=O)NN=C(C)CC(=O)Nc1ccccc1Br,nt,nt,nt,nt,nt,0.719
Cc1nnc(NC(=O)CSc2ccc(-c3ccccn3)nn2)s1,-2.7,9.9*,nt,9.5,nt,0.622
CCc1ccc2nc(N=C(N)NC(=O)c3ccccc3)nc(C)c2c1,nt,nt,nt,nt,nt,0.637
COc1ccc(C=CC(=O)OCC(=O)NCC2CCCO2)cc1 (stereo not drawn),nt,nt,nt,nt,nt,0.718
Clc1nnc(NN=Cc2ccccc2)c2ccccc12,nt,nt,nt,nt,nt,0.67
CCCCNC(=S)Nc1ccc([N+](=O)[O-])cc1,-14.9,4.4,14.0,7.9,3.5,0.524*
CC(C(=O)NC1C(=O)N2C(C(=O)O)=C(CSc3nnnn3C)CSC12)n1cc(Cl)cn1 (stereo not drawn),-10.9,1.1,-2.9,-0.7,5.0,0.501*
SMILES,Calb FLC,E coli growth-1,Tat export inh,AddAB inh,phage Ecoli inh,E coli growth-2
COc1cc(C(=O)Oc2ccccc2C=NNC(=O)c2ccc(C)cc2)cc(OC)c1OC,nt,nt,nt,nt,nt,0.688
Cc1nnc(SCC2=C(C(=O)O)N3C(=O)C(NC(=O)Cc4ccccc4)C3SC2)s1 (stereo not drawn),nt,-0.9,8.2,1.9,2.4,0.6
O=C(O)c1cc(-c2ccc(O)cc2)on1,100.5*,-4.6,-0.4,-0.3,3.7,0.672
CN(C)c1ccc(C(=O)NN=Cc2cc(Br)cc(Br)c2O)cc1,nt,nt,nt,nt,nt,0.714
COc1cc(C=c2sc(=C(C#N)C(=O)N3CCCC3)n(-c3ccccc3)c2=O)ccc1O,nt,nt,nt,nt,nt,0.803
CN1CCN(C(c2ccc(F)cc2)c2ccc3cccnc3c2O)CC1 (stereo not drawn),nt,nt,1.5,nt,nt,0.687
O=[N+]([O-])c1ccc(C=NNC(=S)Nc2ccccc2C(F)(F)F)o1,nt,nt,nt,nt,nt,0.485*
CCCCN(C)S(=O)(=O)c1ccc(C(=O)Nc2nnc(-c3ccco3)o2)cc1,97.5*,-5.6,3.7,-4.5,-2.8,0.673
Cc1ccc(-n2[nH]c(C)c(C=Nc3ccc(S(=O)(=O)Nc4nccs4)cc3)c2=O)cc1C,-13.7,8.0,-5.6,10.9,9.2,0.639
